Twelve compounds from the supplement of paper PMC10723795 can be followed below.

± gives the standard deviation of the averaged measurements.

This experiment concerns BJ5TA. Put plainly: nucleolar normality score relative to DMSO (fraction of DMSO control); RPE1 is a non-cancer human cell line; higher = more normal nucleoli (less nucleolar stress). As to the method:
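Selected screen hits were validated in hTERT lines (BJ5TA, CHON-002, RPE1) and cancer lines (DLD1, HCT116). Cells were immunostained for nucleolin and UBF and the nucleolar normality score was measured per field of view, with 4 fields per drug. Scores are normalized to each cell line's own DMSO control. Dose and time are not stated for this panel.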
In turn, `CN1CC[C@H](c2c(O)cc(O)c3c(=O)cc(-c4ccccc4Cl)oc23)[C@H](O)C1` [Flavopiridol] returned a nucleolar normality score of 0.202 ± 0.03.

As to `Cc1cnc(CNC(=O)c2c(=O)c3ccc(N4CCCN(C)CC4)nc3n3c2sc2ccccc23)cn1`, the nucleolar normality score is 0.107 ± 0.0069.

Compound `CCc1cnn2c(NCc3ccc[n+]([O-])c3)cc(N3CCCC[C@H]3CCO)nc12` [Dinaciclib] returned a nucleolar normality score of 0.242 ± 0.0091.

`CC(C)c1c2cc(-c3ccnc(NC4CCC(NC5CCOCC5)CC4)n3)ccc2nn1C` (configuration not stated) yielded a nucleolar normality score of 0.317 ± 0.025.

`C=CCNC1=C2C[C@@H](C)C[C@H](OC)[C@H](O)[C@@H](C)/C=C(\C)[C@H](OC(N)=O)[C@@H](OC)/C=C\C=C(/C)C(=O)NC(=CC1=O)C2=O` gave a nucleolar normality score of 0.306 ± 0.0062.

`COc1cccc2c1C(=O)c1c(O)c3c(c(O)c1C2=O)C[C@@](O)(C(=O)CO)C[C@@H]3O[C@H]1C[C@H](N)[C@H](O)[C@H](C)O1` [Doxorubicin] showed a nucleolar normality score of 0.129 ± 0.025.

The compound `CC(C)C[C@H](NC(=O)[C@H](CCc1ccccc1)NC(=O)CN1CCOCC1)C(=O)N[C@@H](Cc1ccccc1)C(=O)N[C@@H](CC(C)C)C(=O)[C@@]1(C)CO1` [Carfilzomib] gave a nucleolar normality score of 0.328 ± 0.027.

`CN(C)CCNC(=O)c1cccn2c(=O)c3cc4ccccc4cc3nc12` registered a nucleolar normality score of 0.0738 ± 0.013.

For the compound `CC(C)c1cc(C(=O)N2Cc3ccc(CN4CCN(C)CC4)cc3C2)c(O)cc1O` [Onalespib], the nucleolar normality score is 0.294 ± 0.019.

For `Cc1nc(-c2cn3c(n2)-c2ccc(-c4cnn(C(C)(C)C(N)=O)c4)cc2OCC3)n(C(C)C)n1` [Taselisib], the nucleolar normality score is 0.347 ± 0.013.

As for `CC(C)n1nc(-c2ccc3oc(N)nc3c2)c2c(N)ncnc21` [Sapanisertib], the nucleolar normality score was 0.418 ± 0.049.

`COC[C@H](NC(=O)c1cnc(C)s1)C(=O)N[C@@H](COC)C(=O)N[C@@H](Cc1ccccc1)C(=O)[C@@]1(C)CO1` [Oprozomib] registered a nucleolar normality score of 0.449 ± 0.043.
